Source: PubChem (National Center for Advancing Translational Sciences (NCATS))
This is a sample that favours compounds with a hit; in the whole collection about 6.5% have one here.
Lassa entry inh = inhibitors of Lassa virus binding or cell entry. Lassa virus pseudotype entry inhibition, cell reporter. Potency, µM (top dose mostly 37.9 µM), usual class: inhibitors. 300,000 compounds, 1.2% hits; calls by dose curve; tested in HEK293 cells; note: nearly all actives have a fitted effect of over 50% in size
Marburg entry inh = blocks Marburg virus binding to or entry into cells. 300,000 compounds, 1.8% hits. AID 540276. Marburg virus pseudotyped entry inhibition, cell reporter. Potency, µM (series often up to 37.8 µM), usual class: inhibitors; calls by dose curve; tested in HEK293 cells
FMDV inh = blocks foot and mouth disease virus; FMDV antiviral cell-based qHTS; Potency, µM (top dose mostly 57.9 µM), usual class: inhibitors; 410,000 compounds, 1.2% hits; AID 1159524; calls by dose curve; tested in HEK293T cells; note: read-out not given here; nearly all actives have a fitted effect of over 45% in size
Vaccinia Venus = vaccinia inhibition (Venus reporter); Vaccinia virus Venus reporter expression, fluorescence; Potency, µM (titrated, usually from 36.5 µM), hits mostly inhibitors; 330,000 compounds, 0.46% hits; calls by dose curve; tested in A549 cells; note: nearly all actives have a fitted effect of over 30% in size
Vaccinia mCherry = vaccinia inhibition (mCherry reporter); 310,000 compounds, 0.63% hits; AID 720579; Vaccinia virus mCherry reporter infection, fluorescence; Potency, µM (highest dose often 36.5 µM), most hits filed as inhibitors; calls by dose curve; tested in A549 cells; note: nearly all actives have a fitted effect of over 35% in size
HCMV antiviral = human cytomegalovirus inhibition; HFF cells, HCMV-luciferase reporter, 72 h; hits give low values; 410,000 compounds, 4.5% hits; activity change, negative = inhibition, % at 57.5 µM; in the data active = activity change below about -60%; inconclusive = no clear call, values can overlap the other calls; inactive = above about -39%
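Two compound doses tested in HFFs infected with HCMV-luciferase, MOI 1 PFU/cell, 72 h at 37C. Lysate luminescence read with OneGlo; data normalized against buffer-only and 10uM Salinomycin inhibitor controls.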
Hits are given with their value; i = inactive; ? = inconclusive; nt = no result given; ! = not confirmed by another sample.

SMILES | Lassa entry inh | Marburg entry inh | FMDV inh | Vaccinia Venus | Vaccinia mCherry | HCMV antiviral
COc1ccc(-c2cc(-c3ccccc3)c(C#N)c(SCC(=O)O)n2)cc1 | i | i | i | i | i | ?
O=C(NCc1ccccc1Cl)c1ccc(S(=O)(=O)Nc2cccc(C(F)(F)F)c2)cc1 | ? | ? | i | i | i | -65.7
CCOC(=O)c1cccc(NC(=O)C2CCN(S(=O)(=O)c3ccc4c(c3)oc(=O)n4C)CC2)c1 | i | i | i | i | i | -103
O=C(Nc1cc(S(=O)(=O)N2CCCCC2)ccc1N1CCCCC1)C1CC1 | nt | nt | i | nt | nt | -61
O=C(NCc1ccncc1)c1cc2ccccc2nc1Cl | i | i | i | i | i | -79
Cc1ccc(S(=O)(=O)Nc2ccc(NC(=O)Nc3cccc(C(F)(F)F)c3)cc2)cc1 | ? | ? | ? | ? | 11.2µM | -61.6
C=CC[C@@H]1C=C[C@H](ON=C(C)CCN2CCCCc3nc(C)c(C)cc32)[C@H](CO)O1 | nt | i | nt | nt | nt | nt
O=C(Nc1nc2ccc(S(=O)(=O)N3CCCCC3)cc2s1)C1CCCO1 (stereo not given) | ? | i | i | i | i | i
COC(=O)c1ccc2nc(-c3ccc(C)cc3)c(Cc3ccccc3)n2c1 | nt | nt | nt | nt | nt | i
CC(=O)c1cc(-c2ccccc2)n(CCC(=O)NC2CCCCCCC2)c1C | i | i | i | ? | i | i
Cc1ccc(CNC(=O)CN2C(=O)COc3ccc(S(=O)(=O)Nc4ccccc4)cc32)cc1 | i | nt | i | i | i | i
CCOC(=O)C1=CN(CCC=C(C)C)C(=O)NC1c1ccccc1 (stereo not given) | ? | i | nt | nt | nt | nt
COC(=O)C1=C(c2ccc3ccccc3c2)C[C@@H]2CC[C@H]1N2C(=O)NC(C)C | nt | nt | i | i | i | -63
CC(C)(C)OC(=O)N1CCC[C@@H]1C(O)(c1ccccc1)c1ccccc1 | nt | i | nt | nt | nt | nt
COC(=O)c1ccc(C(=O)OC)c(NC(=O)CN(c2ccccc2)S(=O)(=O)N(C)C)c1 | 10µM! | ? | i | i | i | i
C#CCN1CC(COCCCC)Oc2cccc(Oc3ccc(C(C)(C)C)c(C)c3)c2S1(=O)=O (stereo not given) | nt | nt | nt | nt | nt | i
CC(=O)c1c(N2CCCC2)nc(=S)n(-c2ccccc2)c1C | i | i | nt | i | i | -74
CCc1nnc(NC(=O)Cn2c(=O)oc3ccccc32)s1 | i | i | i | i | nt | i
CN1CCc2nc(SCc3ccc(Cl)cc3)c(C#N)c(-c3cccs3)c2C1 | i | i | i | i | i | -108.8
Fc1ccccc1NC(=S)NCCc1ccccc1 | i | ? | i | i | i | i
COC(=O)C1=C(c2ccc(-c3ccccc3)c(F)c2)C[C@@H]2CC[C@H]1N2C(=O)NCc1cc(C)oc1C(F)(F)F | nt | nt | i | ? | i | i
COc1ccccc1C(=O)Nc1ccnn1C1CCN(C(=O)c2cnsn2)CC1 | ? | i | i | i | i | -103
CNc1nc(-c2ccccn2)nnc1-c1ccccc1 | ? | ? | i | ? | ? | -105
COC(=O)c1ccc(-c2nc(O)c(C)s2)cc1 | i | i | i | i | i | -65
CCN(CC)S(=O)(=O)c1ccc(C(=O)Nc2cccc(C)c2)cc1 | ? | i | nt | i | i | i
SMILES | Lassa entry inh | Marburg entry inh | FMDV inh | Vaccinia Venus | Vaccinia mCherry | HCMV antiviral
Cc1ccc(-c2nn(-c3ccccc3)cc2CO)cc1 | ? | i | i | i | ? | i
COCCCNC(=O)C[C@H]1C[C@H](C(=O)N2CCCCC2)[C@@]2(CCc3ccccc3)c3[nH]c4ccc(Cl)cc4c3CCN2C1=O | nt | i | 40µM | ? | ? | i
CCc1ccc(NC(=O)CSC2=Nc3ccccc3C3=NC(CCC(=O)NCc4ccccc4OC)C(=O)N23)cc1 (stereo not given) | i | nt | i | i | i | i
CC1(C)CCC(c2ccc(Cl)cc2)=C(CN2CCN(c3ccc(C(=O)NS(=O)(=O)c4ccc(N[C@H](CCN5CCOCC5)CSc5ccccc5)c(S(=O)(=O)C(F)(F)F)c4)cc3)CC2)C1 | nt | nt | nt | 10µM | ? | nt
C[C@]12c3[nH]c4ccccc4c3CCN1C(=O)C(CC(=O)NCCc1ccccn1)C[C@@H]2C(=O)N1CCCCC1 (stereo not given in full) | nt | nt | i | i | i | i
CCCc1cc(=O)[nH]c(SCC(=O)Nc2nc(-c3ccccc3)cs2)n1 | i | ? | i | i | i | i
O=C(CSc1nnc(-c2ccc(F)cc2)c2ccccc12)Nc1ccccc1Cl | ? | i | i | i | i | i
CN1Cc2cnnn2-c2ccccc2C1C#N (stereo not given) | nt | nt | i | i | i | -64
O=C(Nc1ccccc1F)N1CC(=O)N2[C@H](CO)[C@H](c3ccc(Br)cc3)[C@@H]2C1 | nt | nt | nt | nt | nt | i
N#CC1c2ccccc2-n2nncc2CN1Cc1cc(Cl)cc(Cl)c1 (stereo not given) | nt | nt | 8.9µM | i | i | -100
COc1cccc(C2=NC(C)(CC(=O)NCc3ccccc3F)ON2C)c1 (stereo not given) | nt | nt | nt | nt | nt | i
COc1ccc(CN2Cc3cnnn3-c3ccccc3C2c2ccccc2)cc1 (stereo not given) | nt | nt | i | ? | ? | i
